An excerpt weighted towards active compounds, which were near 7.5% of everything screened.
FLuc counter = qHTS profiling assay for firefly luciferase inhibitor/activator using purifed enzyme and Km concentrations of substrates (counterscreen for miR-21 project) | purified FLuc, Km substrates, luminescence inhibition | Luciferin 4-monooxygenase (Photinus pyralis), P08659 | AID 588342, 2011 | Potency, µM (highest dose often 57.5 µM), for inactives: at the top dose activity change, negative = inhibition, hits mostly inhibitors | 360,000 compounds, 6.9% hits;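 note: plate controls were vehicle for no effect and reference inhibitor for full effect; nearly all actives have a fitted effect of over 55% in size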
Target sequence (P08659 whole entry, looked up): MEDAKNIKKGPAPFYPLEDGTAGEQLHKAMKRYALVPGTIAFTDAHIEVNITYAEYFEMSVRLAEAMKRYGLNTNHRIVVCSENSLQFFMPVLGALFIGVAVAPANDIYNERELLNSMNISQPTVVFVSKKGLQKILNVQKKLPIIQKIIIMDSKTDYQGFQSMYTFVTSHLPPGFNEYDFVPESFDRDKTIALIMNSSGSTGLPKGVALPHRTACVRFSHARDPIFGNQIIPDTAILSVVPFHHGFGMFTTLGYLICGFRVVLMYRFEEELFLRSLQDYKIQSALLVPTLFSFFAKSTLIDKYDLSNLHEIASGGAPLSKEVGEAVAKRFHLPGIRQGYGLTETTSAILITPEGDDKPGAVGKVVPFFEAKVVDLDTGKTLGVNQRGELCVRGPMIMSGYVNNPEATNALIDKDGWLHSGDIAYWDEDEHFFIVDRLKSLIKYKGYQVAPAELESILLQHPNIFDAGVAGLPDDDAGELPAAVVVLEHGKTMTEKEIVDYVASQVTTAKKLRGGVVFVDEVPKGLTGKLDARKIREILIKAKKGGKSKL
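Purified P. pyralis luciferase, 10 nM final, with Km-level 10 uM D-luciferin and 10 uM ATP in 50 mM Tris acetate pH 7.5, 10 mM Mg acetate, 0.01% Tween-20, 0.05% BSA; 6-point qHTS titration about 60 µM downward; luminescence read.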
NPC1 promoter act = qHTS Assay for NPC1 Promoter Activators; 320,000 compounds, 2.4% hits; Huh7 NPC1 promoter luciferase reporter, 24 h; Potency, µM (highest dose often 9.22 µM), inactives show at the top dose activation, hits mostly activators; AID 485313, 2010; note: % of control where 0% means no effect; nearly all actives have a fitted effect of over 60% in size
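Huh7 cells stably carrying NPC1 promoter–luciferase, plated in Opti-MEM with 10% FBS for 2 h, were exposed to compound in DMSO for 24 h at 37 °C; luciferase reagent was added for 10 min and luminescence read.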
KinaseGlo FLuc = Counterscreen for Luciferase (Kinase-Glo TM) Inhibition; Kinase-Glo luciferase, ATP luminescence, 8 min; 200,000 compounds, 0.28% hits; Potency, µM (highest dose often 38.3 µM), for the others: at the highest dose activity change, negative = inhibition, most hits filed as inhibitors; AID 1379, 2008; note: % is set by controls: 0 for no effect and ±100 for the full control effect; nearly all actives have a fitted effect of over 60% in size
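Kinase-Glo luciferase light output from ATP and luciferin was measured with 10 uM ATP, within the enzyme's linear range. Buffer: 50 mM imidazole pH 7.2, 50 mM KCl, 7 mM MgCl2, 0.01% Tween 20, 0.05% BSA; luminescence read after 8 min at ambient temperature.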
Rab9 prom act = qHTS Assay for Rab9 Promoter Activators; AID 485297, 2010; 320,000 compounds, 2.8% hits; Huh7 Rab9 promoter-luciferase reporter, luminescence, 24 h; Potency, µM (top dose mostly 9.22 µM), for the others: at the highest dose activation, negative = inhibition, actives largely listed as activators; note: % of control where 0% means no effect; nearly all actives have a fitted effect of over 60% in size
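Promoter activation is measured as luciferase luminescence in Huh7 cells stably transfected with a Rab9 promoter–luciferase construct, following 24 h compound exposure at 37 °C and 10 min reagent incubation at ambient temperature.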
ELG1 genotoxic = qHTS screen for small molecules that induce genotoxicity in human embryonic kidney (HEK293T) cells expressing luciferase-tagged ELG1; HEK293T ELG1-luciferase reporter, luminescence, 16 h; Potency, µM (highest dose often 46 µM), without a hit: at the top dose activity change, positive = activation, hits mostly activators; 330,000 compounds, 1.3% hits; note: % of control where 0% means no effect; nearly all actives have a fitted effect of over 60% in size
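Genotoxicity was scored as increased ELG1-luciferase reporter signal, measured by ONE-Glo luminescence (30 min, room temperature). Compound or vehicle exposure of the HEK293T reporter cells lasted 16 hr at 37°C.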
SMN2 splice up = qHTS Assay for Enhancers of SMN2 Splice Variant Expression | HEK293 SMN2-luciferase splicing reporter, luminescence, 30-36 h | Potency, µM (titrated, usually from 46.1 µM), inactives show at the top dose activity change, positive = activation, hits mostly activators | 210,000 compounds, 2.8% hits; note: % of control where 0% means no effect; nearly all actives have a fitted effect of over 55% in size
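HEK293 cells carry an SMN2 minigene-luciferase reporter in which exon 7 inclusion puts luciferase in frame. Cells were seeded at 2000 cells/well, attached for 10-12 hours, then exposed to compounds for 30-36 hours at 37C before ONE-Glo luminescence.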
* = called active by the depositor; ? = inconclusive; . = not tested or not shown; [ ] = another dose, or the depositor's remark. Calls come from the whole dose curve; as a rule, active = well fitted curve in the direction sought with a large enough effect; inconclusive = small, poorly fitted or top-dose-only effect, or another doubt; inactive = no such curve, though single readings can be large; an effect the other way counts as inactive or inconclusive. Potency is the fitted concentration of half-maximal effect.

SMILES | FLuc counter | NPC1 promoter act | KinaseGlo FLuc | Rab9 prom act | ELG1 genotoxic | SMN2 splice up
Oc1c(C=Nc2ccccc2)sc(=S)n1Cc1ccccc1 | ? | -5% | 0% | 1% | 3% | -5%
Cn1c(C(=O)NCCc2ccccc2)cc2sc(Cl)cc21 | 1.2µM* | . | . | . | . | 2.8µM*
COc1ccc(NC(=O)CN2CCN(Cc3ccccc3)S2(=O)=O)c(OC)c1 | 5% | . | . | . | . | .
Cn1c(=O)c(C(=O)NCc2ccc(F)cc2)c(O)c2ccccc21 | -15% | -2% | . | 6% | 0% | .
Cc1ccc(C2=CC(c3ccccc3F)n3c(nc4ccccc43)N2)cc1C (stereo not given) | 6µM* | . | . | . | . | .
COc1ccc(NC(=O)CN(Cc2ccccc2)S(=O)(=O)c2ccc(C)cc2)cc1Cl | -10% | . | . | . | . | -23%
O=C(Nc1ccc(C(=O)O)cc1)/C(=C/c1ccc2c(c1)OCO2)NC(=O)c1cccc(Br)c1 | -4% | 1% | -1% | 1% | 0% | 12%
Cc1ccc(C(=O)NCC(=O)OCc2c(F)cccc2Cl)cc1 | 12µM* | 2% | . | 0% | 13% | .
CCCC(C(=O)O)n1c(O)c(C=C2N=c3ccccc3=N2)sc1=S (stereo not given) | ? | -2% | . | 3% | -1% | .
Cc1ccc2nc(-c3cc(-c4ccccc4)no3)cn2c1 | 0.21µM* | 0.79µM* | . | 0.25µM* | 0.26µM* | .
O=C(CSc1nc2ccc(NC(=O)CSc3nnnn3-c3ccccc3)cc2s1)Nc1ccccc1 | 5% | -4% | -1% | -2% | 13% | -29%
COCc1cc(C)nc2sc3c(c12)NC(c1ccc(NC(C)=O)cc1)N(c1ccc(C)cc1)C3=O (stereo not given) | -19% | . | . | . | . | 19%
Cc1ccc2nc(-c3ccc(N4C(=O)CC(N5CCN(CCO)CC5)C4=O)cc3)sc2c1 (stereo not given) | 8.5µM* | 11% | -3% | 10% | ? | 18%
COc1ccc(NC(=O)Nc2cnccn2)cc1OC | 4% | -4% | . | 2% | 1% | .
CCOC(=O)c1c(/N=C/N(C)C)sc(/C=N/Nc2ccccc2)c1-c1ccccc1Cl | 12µM* | -3% | . | 2% | -2% | .
N#CCCN/N=C(/Cc1nc2ccccc2[nH]1)c1ccc(Cl)cc1 | 27µM* | 24% | -2% | ? | ? | 14µM*
S=C(Nc1ccc(Br)cc1)NC1CCCC1 | 12µM* | 26% | -1% | ? | 12% | 11µM*
COC(=O)[C@H]1C[C@H]2CC[C@H](O)C[C@H]2N1Cc1c(F)cccc1Cl | . | . | -2% | . | . | -1%
O=C(/C=C/Nc1cccc([N+](=O)[O-])c1)c1cccs1 | 1.7µM* | 21% | -11% | 3.2µM* | ? | 16µM*
Cc1ccc(CNc2ccc3c(c2)ncn3C)cc1 | 12µM* | 3.2µM* | -2% | 2µM* | 8.2µM* | 18µM*
O=c1oc2ccccc2cc1-c1ccccc1 | ? | 19% | 0% | ? | ? | 21%
CCN(CC)C(=O)CSc1nnc(-c2ccccc2)o1 | ? | ? | 0% | 3.5µM* | 16µM* | -16%
COC(=O)c1ccc(NC(=O)c2cccc(NC(=O)c3ccco3)c2)cc1 | -14% | -9% | . | 8% | 1% | .
CCC1(c2ccc(Cl)cc2)NC(=O)N(CC(=O)NC2CCCC(C)C2C)C1=O (stereo not given) | 7% | 0% | . | -9% | -2% | .
Cc1nc(NC(=O)c2ccccc2)sc1-c1csc(Nc2ccc(C(=O)O)cc2)n1 | 0.48µM* | 23% | . | ? | -7% | .
SMILES | FLuc counter | NPC1 promoter act | KinaseGlo FLuc | Rab9 prom act | ELG1 genotoxic | SMN2 splice up
COc1ccccc1/C=N/NC(=O)c1cccc2ccccc12 | -2% | -1% | . | -3% | -2% | .
O=S(=O)(Nc1cccc(-c2cn3c(n2)SCC3)c1)c1ccc(F)cc1F | -5% | -1% | . | 5% | -4% | .
CCCCNC(=S)N(C)/N=C/c1ccc(OCc2ccc(C(=O)OC)cc2)c(OC)c1 | -2% | -8% | -1% | -4% | -1% | -5%
CC(C)OC(=O)c1ccc2nc3ccccc3nc2c1 | 1.7µM* | 2.8µM* | . | 0.71µM* | ? | .
Cc1cc(NS(=O)(=O)c2ccc(Nc3nc(-c4ccc(O)cc4)cs3)cc2)no1 | 24µM* | -20% | 5% | -9% | 0% | 12%
Cc1ccc(/C(N)=N/OC(=O)CCc2ccccc2)cc1 | 15µM* | 21% | . | 9% | ? | .
O=C(OCc1nnc(-c2ccccc2)o1)c1ccco1 | 24µM* | 5% | -23% | 1% | 5% | -11%
CCN(CC)c1nc(-c2ccccn2)nc(-c2ccccc2)c1C#N | ? | -26% | 0% | -12% | -12% | -81%
O=C(NC1CCCCCC1)c1ccc2c(=O)n3c(nc2c1)CCCCC3 | 8.5µM* | 2.8µM* | -7% | 2µM* | 3.5µM* | 13µM*
COc1ccc(-n2c(C)cc(/C=C3\C(=N)N4N=C(CC(=O)N5CCOCC5)SC4=NC3=O)c2C)c(OC)c1 | ? | -2% | . | -10% | 5% | .
O=C(O)Cc1sc(Nc2cccc3ccccc23)nc1-c1ccc(Cl)cc1 | -4% | -5% | . | -8% | 2% | .
Cc1ccc(-c2c(CN3CCN(c4cc(Cl)ccc4C)CC3)csc2C)cc1 | -4% | . | . | . | . | .
Cc1cc(C)cc(OC(=O)c2cc(-c3ccc4c(c3)OCCO4)on2)c1 | -29% | . | . | . | . | .
CCCCCC(=O)Nc1ccc(C2C(=O)c3ccccc3C2=O)cc1 | 2.7µM* | 2.8µM* | . | 2.2µM* | ? | .
CCC(C)NC(=O)CSc1nnc(-c2cc(-c3ccc(C)cc3)nc3ccccc23)n1N (stereo not given) | 11µM* | -1% | -5% | 0% | -5% | -5%
Cc1nc2ccc(NC(=O)c3cccc(C(F)(F)F)c3)cc2o1 | -19% | 5% | 7% | -5% | ? | 4%
Cc1cc(C(=O)COC(=O)CNC(=O)c2ccco2)c(C)n1Cc1ccco1 | ? | 2% | 1% | -5% | 0% | 17%
O=C(COc1ccccc1)Nc1ccc2c(c1)nc1n2CCOC1 | ? | ? | 9% | ? | ? | 3%
CC(C)(C)C(=O)/C=c1\[nH]c(=O)/c(=C\c2ccccc2F)s1 | ? | 0% | 0% | 0% | 0% | -8%
CCc1ccc(Nc2cc(C)nc3nc(C)nn23)cc1 | 0% | 0% | 14% | 3% | 1% | -9%
CCCC(=O)Nc1ccc(C(=O)Nc2nc(CC(=O)OCC)cs2)cc1 | 15µM* | 1% | 14% | -1% | -1% | -3%
CCOC(=O)N1CCN(C(=O)c2nc3ccccc3s2)CC1 | 19µM* | 16% | -2% | 13% | ? | ?

High-throughput results (PubChem BioAssay)
